Source: PubChem BioAssay AID602438 (Sanford-Burnham Center for Chemical Genomics, 2012)
“And” between values parts separate entries of the source, which are not always exact repeats. Equal values may be shown once. Among all 360,000 compounds or so, about 3,100 (0.86%) were called active.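 Rule for the calls: active = inhibition or corrected inhibition above about 18%, plus a signal ratio from 0.5 to 1.5 (limit read from the data, passing the limit was not always enough); inactive = the rest.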 The list comes from a sample in which actives are over-represented; it also holds similar structures and randomly drawn compounds.

molecular target: Neuropilin-1 (Homo sapiens) (UniProt O14786); assay: NRP-1/CendR peptide interaction modulators – biochemical, fluorescence polarization, uHTS, primary screen (AID 602438); settings: FAM-RPARPAR peptide binding to NRP-1, fluorescence polarization; at 25 µM; hits give high values
Sequence (O14786 whole entry, looked up): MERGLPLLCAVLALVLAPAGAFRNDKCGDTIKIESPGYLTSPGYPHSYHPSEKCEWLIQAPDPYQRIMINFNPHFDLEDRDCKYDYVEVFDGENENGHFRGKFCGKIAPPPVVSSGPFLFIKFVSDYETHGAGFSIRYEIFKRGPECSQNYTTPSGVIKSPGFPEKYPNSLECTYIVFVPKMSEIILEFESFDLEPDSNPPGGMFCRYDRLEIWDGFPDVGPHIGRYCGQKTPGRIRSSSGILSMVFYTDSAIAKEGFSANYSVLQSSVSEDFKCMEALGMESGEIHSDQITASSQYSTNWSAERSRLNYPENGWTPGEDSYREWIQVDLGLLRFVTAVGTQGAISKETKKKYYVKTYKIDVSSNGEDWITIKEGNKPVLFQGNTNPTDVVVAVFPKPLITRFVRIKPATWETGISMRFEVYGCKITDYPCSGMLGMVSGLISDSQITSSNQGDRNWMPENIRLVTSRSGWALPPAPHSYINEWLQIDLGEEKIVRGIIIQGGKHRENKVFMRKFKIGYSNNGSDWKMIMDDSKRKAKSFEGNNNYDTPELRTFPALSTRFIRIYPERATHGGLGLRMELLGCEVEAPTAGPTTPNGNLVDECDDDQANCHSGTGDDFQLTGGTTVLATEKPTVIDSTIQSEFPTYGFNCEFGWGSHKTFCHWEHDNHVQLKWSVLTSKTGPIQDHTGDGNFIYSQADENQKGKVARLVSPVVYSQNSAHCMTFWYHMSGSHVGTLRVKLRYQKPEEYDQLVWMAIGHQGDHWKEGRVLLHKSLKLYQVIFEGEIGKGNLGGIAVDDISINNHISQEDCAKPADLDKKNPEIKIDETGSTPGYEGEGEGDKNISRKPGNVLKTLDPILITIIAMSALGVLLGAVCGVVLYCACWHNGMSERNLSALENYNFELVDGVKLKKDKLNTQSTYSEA

inhibition, active:
Cc1ccc(CC2CC(=O)N(c3cc(C)ccc3C)C2=O)cc1 (centres undefined) 50%
Cc1ccc(-n2c(C)cc(/C=N\NC(=O)CC(=O)NC(C)C)c2C)cc1 32.4%
CC1CC(C)CN(c2ccc(S(=O)(=O)N3CCOCC3)cc2)C1 (centres undefined) 22.3%
Cc1ccc(C(=O)OCC(=O)NC(=O)Cc2ccccc2)c(O)c1 20.4%
CCCNC(=O)COc1coc(CN2CCN(Cc3ccccc3)CC2)cc1=O 22.7%
COc1cccc(-c2ccc3c(c2)N(Cc2ccccc2OC)C(=O)C(C)S3)c1 (centres undefined) 21.5%
O=C1OC(Cc2ccccc2)C(c2ccccc2)C1=O (centres undefined) 24.2%
CC(=O)/C(=N\Nc1ccc(Cl)cc1Cl)Sc1cccc2cccnc12 61.1%
Cc1ccc2c(c1)C1CN(C)CCC1N2C(=O)c1ccccc1NS(=O)(=O)c1ccc(F)cc1C (centres undefined) 37.9%
COc1cc(/C=N\NC(=O)CNC(=O)c2cccc([N+](=O)[O-])c2)ccc1O 21.9%
COc1cccc(N(C(=O)c2ccn[nH]2)C2(C(=O)Nc3c(C)cccc3C)CCCCC2)c1 20.6%
CCc1cc2c(=O)c(-c3ccon3)c(N)oc2cc1OC 36.1%

inhibition, inactive:
Cc1nn(CCCC(=O)NCc2ccccc2Cl)c(=O)c2nccn12 3.3%
O=C(COC(=O)c1ccc(S(=O)(=O)Nc2ccccc2)cc1)NCC1CCCO1 (centres undefined) 9.7%
Cc1ccc(Nc2nnc(SC(C)C(=O)NC3CC3)s2)cc1 (centres undefined) -8.1%
COc1ccc(C2=Nn3c(nnc3-c3ccccc3OC)SC2)cc1OC1CCCC1 2.4%
COc1ccccc1C(=O)COC(=O)CSCC(=O)Nc1cc(C)on1 -0.2%
Cc1cc(OC(C)C(=O)NC2CC(C)(C)NC(C)(C)C2)c2c(C)cc(=O)oc2c1 (centres undefined) 1.2%
COc1ccc([N+](=O)[O-])cc1N(CC(O)Cn1nnc2ccccc21)S(=O)(=O)c1ccc(C)cc1 (centres undefined) 7%
CC(=O)NCC(=O)N(C)C(C(=O)Nc1ccc2c(c1)OCCO2)c1ccccc1 (centres undefined) -6%
CCc1ccc(-c2nc(SCC(=O)NC3CCCC3)n[nH]2)cc1 -8.8%
Cc1ccc(CN2CCCOCCS2(=O)=O)cc1 4%
COc1ccc(Cl)cc1NC(=O)NC(C)C(C)(C)C (centres undefined) -1.8%
CCCCn1nnnc1C(c1ccccc1)N1CCN(c2ccccc2OC)CC1 (centres undefined) -6.7%
O=C(CSc1nccn1-c1cccc(F)c1)NC1CCCC1 -2.9%
Cc1ccc2c(c1)C1CN(C)CCC1N2C(=S)Nc1ccc(Cl)cc1Cl (centres undefined) -11.4%
CC1=NN(C(=O)c2ccccc2Br)C(O)(c2cccnc2)C1 (centres undefined) -1.7%
Cc1cc(C)c(S(=O)(=O)N2CCCC2CNC(=O)c2ccc3c(c2)OCO3)c(C)c1 (centres undefined) -6.7%
O=C(c1c(F)cccc1Cl)N1CCN(S(=O)(=O)c2ccc3c(c2)OCCCO3)CC1 2.8%
CCOC(=O)C1(Cc2ccccc2C(F)(F)F)CCN(C(=O)c2cc(C)n(C)n2)CC1 -5.9%
C[C@@H]1CN([C@H](C)CO)C(=O)CCCn2cc(nn2)CO[C@H]1CN(C)S(C)(=O)=O -4.3%
CCN(C(=O)COC(=O)c1ccccc1O)c1cccc2ccccc12 6.5%
COc1ccc(N(CC(=O)NCCSCc2cccc(Cl)c2)S(C)(=O)=O)cc1 -7.7%
c1ccc(CCC2=NCCn3cccc32)cc1 -28.1% and -1.3%
Cc1ccc2cccc([N+](=O)[O-])c2n1 -4.4%
CC(Oc1cc2oc(=O)c3c(c2cc1Cl)CCCC3)C(=O)NCc1ccncc1 (centres undefined) -1.5%
CSc1ccccc1NC(=O)c1cc(Cl)sc1Cl -5.4%
CCN(CC(=O)Nc1c(F)cccc1F)C(=O)c1cnc(C)cn1 3.1%
CCCC(C(=O)n1nc(C)cc1C)C(NS(=O)(=O)c1ccc(C)cc1)c1ccccc1 (centres undefined) -0.9%
CC(C)(C)NC(=O)C(c1ccncc1)N(C(=O)CNC(=O)c1ccco1)c1ccc2c(c1)OCO2 (centres undefined) 4%
Cc1cccc(N2CCN(C(c3ccc(N(C)C)cc3)c3nnnn3C(C)(C)C)CC2)c1C (centres undefined) -6.2%
CC(=O)N1CCC(C(=O)OCc2ccc(Cl)cc2)(c2ccccc2)CC1 -3%
COc1ccc(COC(=O)c2ccc(Cl)c(S(=O)(=O)N3CCOCC3)c2)cc1F -7.6%
O=C(CN(C(=O)c1csnn1)c1ccc(Br)cc1)NC1CCCC1 3.2%
CC(C)c1ccc(S(=O)(=O)N2CCN(C(=O)c3ccc(N4CCCC4)c([N+](=O)[O-])c3)CC2)cc1 6.8%
CN(C)C(CNC(=O)c1cc(Br)c(Br)s1)c1ccco1 (centres undefined) -4.5%
O=C(/C=C/c1cccs1)NCc1cccnc1 -0.9%
O=C(CS(=O)(=O)c1ccc(C(F)(F)F)cn1)NNC(=O)c1ccccc1 -6.4%
CCOC(=O)C1CCN(C(=O)CN2C(=O)NC(C)(c3ccc4cc(OC)ccc4c3)C2=O)CC1 (centres undefined) -3.2%
COc1cc(NC(=O)COC(=O)c2ccc([N+](=O)[O-])s2)cc(OC)c1OC -5.2%
Cc1cc(=O)[nH]c(SCc2ccc(Cl)cc2)n1 21.5%
Cc1cc(C(=O)COc2ccccc2[N+](=O)[O-])c(C)n1-c1cccc(S(=O)(=O)N2CCOCC2)c1 -14.8%
Nc1cccc(-c2cncc(N3CCN(Cc4ccccn4)CC3)n2)c1 1.6%
Cc1ccc(NC2CCCN(C(=O)CCc3cn[nH]c3)C2)cc1C (centres undefined) 5.4%
C[C@@H]1CC[C@]2(O[C@@H](CCO)C[C@H](O)[C@H]2O)O1 -18.9%
O=C(CSc1ccc(-c2ccc(-n3cccn3)cc2)nn1)Nc1ccc([N+](=O)[O-])cc1 15.2%
CCOC(=O)c1ccc2[nH]c3c(c2c1)CCCC3NC=O (centres undefined) -0.5%
O=C1CCC(Cc2ccccc2)N1 (centres undefined) -7%
CCc1cc2c(=O)c(-c3nc4ccccc4n3C)c(CCCC(=O)O)oc2cc1OC(=O)C(C)(C)C 3.6%
